Test results as given in paper PMC5700166.
Substitutions are numbered along the chain they refer to.

Key:
Experiment in all cases: protein-binding microarray (PBM); PBM: ~300 nM protein, 6 mM HEPES pH 7.8, 80 mM KCl, 0.5 mM EDTA, 0.5 mM EGTA, 6% glycerol, 35 ng/ul poly-dIdC, 1% milk, 1 h, room temperature; Ap Aiptasia and Nv Nematostella (sea anemones) / Co Capsaspora / Aq Amphimedon (sponge) / Dm Drosophila / Hu human; RHD is the Rel homology domain; high values mean tight binding
Conditions in all cases: dsDNA, one strand shown
GST-Ap-NF-kB RHD = target: T1, GST-Ap-NF-kB RHD (Exaiptasia pallida (Aiptasia), UniProt A0A913YAJ5 2-422)
T1 sequence: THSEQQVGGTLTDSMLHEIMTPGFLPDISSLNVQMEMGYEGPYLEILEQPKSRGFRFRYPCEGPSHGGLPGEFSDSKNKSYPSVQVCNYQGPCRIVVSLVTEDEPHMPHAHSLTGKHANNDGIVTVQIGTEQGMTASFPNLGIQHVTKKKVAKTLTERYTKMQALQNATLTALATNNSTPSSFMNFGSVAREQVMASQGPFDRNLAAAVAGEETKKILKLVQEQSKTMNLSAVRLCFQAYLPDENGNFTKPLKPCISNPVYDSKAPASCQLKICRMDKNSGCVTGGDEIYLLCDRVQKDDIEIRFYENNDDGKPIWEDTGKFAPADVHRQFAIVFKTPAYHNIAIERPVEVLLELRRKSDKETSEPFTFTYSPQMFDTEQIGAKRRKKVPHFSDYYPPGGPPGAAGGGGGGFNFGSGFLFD

[1] = target: T2, GST-Nv-NF-kB (Cys allele) (Nematostella vectensis, UniProt E5G601 2-411)
T2 sequence: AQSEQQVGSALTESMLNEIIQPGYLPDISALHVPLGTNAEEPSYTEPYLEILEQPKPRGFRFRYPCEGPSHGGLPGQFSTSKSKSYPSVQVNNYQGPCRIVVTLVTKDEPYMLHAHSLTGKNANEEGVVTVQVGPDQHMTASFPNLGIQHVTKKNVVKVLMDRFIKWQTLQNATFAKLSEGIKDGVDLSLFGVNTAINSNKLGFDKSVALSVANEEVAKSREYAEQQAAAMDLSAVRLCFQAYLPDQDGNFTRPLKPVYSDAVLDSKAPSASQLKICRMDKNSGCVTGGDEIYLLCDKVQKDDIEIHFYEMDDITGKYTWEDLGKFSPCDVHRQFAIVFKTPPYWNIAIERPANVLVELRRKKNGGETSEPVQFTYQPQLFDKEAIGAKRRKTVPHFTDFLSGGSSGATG

[2] = target: T3, GST-Nv-NF-kB (Ser allele) (Nematostella vectensis, UniProt A7UNT2 2-411)
T3 sequence: T2 sequence with Q21R, C66S, S207N, E215Q, V217A, E225K, A268E, D399E

GST-Co-NF-kB = target: T4, GST-Co-NF-kB (Capsaspora owczarzaki, UniProt F1ARL5 200-546)
T4 sequence: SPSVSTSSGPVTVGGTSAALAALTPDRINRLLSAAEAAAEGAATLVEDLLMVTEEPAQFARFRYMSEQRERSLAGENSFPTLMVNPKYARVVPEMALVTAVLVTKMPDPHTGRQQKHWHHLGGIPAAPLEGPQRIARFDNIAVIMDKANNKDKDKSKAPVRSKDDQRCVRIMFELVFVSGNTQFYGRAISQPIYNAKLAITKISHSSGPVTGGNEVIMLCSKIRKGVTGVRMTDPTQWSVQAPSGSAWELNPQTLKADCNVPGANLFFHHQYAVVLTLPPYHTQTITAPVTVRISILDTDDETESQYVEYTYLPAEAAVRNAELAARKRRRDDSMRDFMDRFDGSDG

GST-Dm-Relish = target: T5, GST-Dm-Relish (Drosophila melanogaster, UniProt Q94527 99-473)
T5 sequence: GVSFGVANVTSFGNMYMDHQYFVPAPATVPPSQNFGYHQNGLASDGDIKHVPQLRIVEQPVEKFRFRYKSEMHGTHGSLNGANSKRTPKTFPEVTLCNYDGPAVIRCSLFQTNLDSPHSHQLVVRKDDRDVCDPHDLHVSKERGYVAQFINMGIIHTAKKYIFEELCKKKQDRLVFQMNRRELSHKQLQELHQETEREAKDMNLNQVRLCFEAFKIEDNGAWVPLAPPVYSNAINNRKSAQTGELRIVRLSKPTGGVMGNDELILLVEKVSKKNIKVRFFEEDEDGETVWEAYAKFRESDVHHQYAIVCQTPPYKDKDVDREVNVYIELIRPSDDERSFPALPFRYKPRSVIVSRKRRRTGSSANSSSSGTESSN

GST-Aq-NF-kB = target: T6, GST-Aq-NF-kB (Amphimedon queenslandica, UniProt A9Y5G7 2-389)
T6 sequence: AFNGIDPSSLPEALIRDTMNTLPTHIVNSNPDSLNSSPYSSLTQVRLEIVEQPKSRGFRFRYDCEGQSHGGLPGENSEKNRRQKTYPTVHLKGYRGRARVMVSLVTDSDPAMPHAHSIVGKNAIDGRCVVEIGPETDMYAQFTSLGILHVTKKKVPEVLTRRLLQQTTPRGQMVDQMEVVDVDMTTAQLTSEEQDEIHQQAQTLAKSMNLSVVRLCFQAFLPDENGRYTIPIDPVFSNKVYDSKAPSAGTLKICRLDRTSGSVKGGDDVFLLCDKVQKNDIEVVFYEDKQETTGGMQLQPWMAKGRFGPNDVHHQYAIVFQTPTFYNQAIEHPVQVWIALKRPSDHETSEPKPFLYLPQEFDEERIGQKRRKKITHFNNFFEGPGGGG

GST-Hu-p50 = GST-Hu-p50 (Homo sapiens, UniProt P19838 7-356)
Chain of GST-Hu-p50 (P19838 7-356): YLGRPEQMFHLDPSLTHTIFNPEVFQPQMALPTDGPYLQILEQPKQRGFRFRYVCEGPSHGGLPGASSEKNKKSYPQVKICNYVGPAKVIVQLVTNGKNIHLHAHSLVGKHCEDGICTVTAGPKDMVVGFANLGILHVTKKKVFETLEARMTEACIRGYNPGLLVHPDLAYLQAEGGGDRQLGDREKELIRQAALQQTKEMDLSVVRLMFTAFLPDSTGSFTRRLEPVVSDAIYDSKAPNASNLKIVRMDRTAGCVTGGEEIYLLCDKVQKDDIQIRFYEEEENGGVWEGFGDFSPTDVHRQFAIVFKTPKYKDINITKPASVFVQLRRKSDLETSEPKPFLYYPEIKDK

| Sequence | binding signal (GST-Ap-NF-kB RHD) [z-score] | binding signal [1] [z-score] | binding signal [2] [z-score] | binding signal (GST-Co-NF-kB) [z-score] | binding signal (GST-Dm-Relish) [z-score] | binding signal (GST-Aq-NF-kB) [z-score] | binding signal (GST-Hu-p50) [z-score] |
| --- | --- | --- | --- | --- | --- | --- | --- |
| CCGATTAACATCAGGATCCCCCCTGATGTTAATCGGGTCTTGATTCGCTTGACGCTGCTG | 8.27 | 6.24 | 6.33 | 5.45 | 8.78 | 6.39 | 6.19 |
| CCGATTAACATCAAAATTTCCCCTGATGTTAATCGGGTCTTGATTCGCTTGACGCTGCTG | 10.2 | 11.6 | 14.6 | 10.6 | 8.41 | 8.46 | 7.8 |
| CCGATTAACATCAGGGGGGATTATGATGTTAATCGGGTCTTGATTCGCTTGACGCTGCTG | 8.28 | 6.89 | 7.27 | 7.08 | 6.91 | 6.21 | 6.82 |
| CCGATTAACATCACCCGCCCCCCTGATGTTAATCGGGTCTTGATTCGCTTGACGCTGCTG | 4.08 | 4.08 | 2.95 | 4.02 | 4.78 | 4.22 | 3.85 |
| CCGATTAACATCACTGGATTCCCTGATGTTAATCGGGTCTTGATTCGCTTGACGCTGCTG | 3.07 | 2.76 | 3.56 | 2.61 | 4.48 | 2.82 | 1.36 |
| CCGATTAACATCACCCTTTCCCCTGATGTTAATCGGGTCTTGATTCGCTTGACGCTGCTG | 4.99 | 5.19 | 7.16 | 5.72 | 1.82 | 4.33 | 3.91 |
| CCGATTAACATCACTATTCCCCCTGATGTTAATCGGGTCTTGATTCGCTTGACGCTGCTG | 5.37 | 6.24 | 7.08 | 7.68 | 3.2 | 4.96 | 5.82 |
| CCGATTAACATCAAGAACCCCCTTGATGTTAATCGGGTCTTGATTCGCTTGACGCTGCTG | 7.4 | 6.12 | 7.11 | 1.5 | 8.56 | 6.48 | 6.86 |
| CCGATTAACATCAATAATTCCCCTGATGTTAATCGGGTCTTGATTCGCTTGACGCTGCTG | 8.52 | 10.6 | 11.8 | 8.63 | 7.98 | 7.59 | 6.96 |
| CCGATTAACATCAGCTTCCCCCCTGATGTTAATCGGGTCTTGATTCGCTTGACGCTGCTG | 5.3 | 4.97 | 5.68 | 7.68 | 4.2 | 4.55 | 4.95 |
| CCGATTAACATCACATAATCCCCTGATGTTAATCGGGTCTTGATTCGCTTGACGCTGCTG | 7.93 | 9.03 | 9.99 | 3.86 | 6.27 | 6.55 | 6.8 |
| CCGATTAACATCAGGGGATACACTGATGTTAATCGGGTCTTGATTCGCTTGACGCTGCTG | 4.44 | 4.02 | 5.34 | 3.62 | 5.84 | 4.05 | 3.83 |
| CCGATTAACATCAGAACTTCCCCTGATGTTAATCGGGTCTTGATTCGCTTGACGCTGCTG | 7.33 | 9 | 7.95 | 6.75 | 7.85 | 7.57 | 6.4 |
| CCGATTAACATCAAACGCCCCCCTGATGTTAATCGGGTCTTGATTCGCTTGACGCTGCTG | 4.79 | 4.46 | 3.85 | 3.84 | 4.9 | 5.57 | 5.03 |
| CCGATTAACATCACGGTTTCCCCTGATGTTAATCGGGTCTTGATTCGCTTGACGCTGCTG | 7.03 | 7.64 | 9.99 | 7.67 | 5.09 | 5.42 | 5.88 |
| CCGATTAACATCAAATTTCCCCCTGATGTTAATCGGGTCTTGATTCGCTTGACGCTGCTG | 9.03 | 9.93 | 12.8 | 12.3 | 7.24 | 7.79 | 7.66 |
| CCGATTAACATCAGGGAAATCACTGATGTTAATCGGGTCTTGATTCGCTTGACGCTGCTG | 3.41 | 4.78 | 4.63 | 2.62 | 8.27 | 5.99 | 4.18 |
| CCGATTAACATCAACGAAACCCCTGATGTTAATCGGGTCTTGATTCGCTTGACGCTGCTG | 3.65 | 2.45 | 2.84 | 1.39 | 4.41 | 2.77 | 3.87 |
| CCGATTAACATCAGGGGAATTCATGATGTTAATCGGGTCTTGATTCGCTTGACGCTGCTG | 9.45 | 10.8 | 10.8 | 6.94 | 7.6 | 7.5 | 6.83 |
| CCGATTAACATCAGGGGCATACCTGATGTTAATCGGGTCTTGATTCGCTTGACGCTGCTG | 3.84 | 4.44 | 1.94 | 1.44 | 3.9 | 6.89 | 2.64 |
| CCGATTAACATCAGGGGGAATAATGATGTTAATCGGGTCTTGATTCGCTTGACGCTGCTG | 7.08 | 7.85 | 8.87 | 10.1 | 4.96 | 5.33 | 6.75 |
| CCGATTAACATCATGGGGGAAAATGATGTTAATCGGGTCTTGATTCGCTTGACGCTGCTG | 5.67 | 6.78 | 9.23 | 10.9 | 3.09 | 5.39 | 6.88 |
| CCGATTAACATCAGGGGACGTACTGATGTTAATCGGGTCTTGATTCGCTTGACGCTGCTG | 4.18 | 3.48 | 3.58 | 2.33 | 6.95 | 4.39 | 3.75 |
| CCGATTAACATCAGGGGAAATCATGATGTTAATCGGGTCTTGATTCGCTTGACGCTGCTG | 7.92 | 8.72 | 11.1 | 7.67 | 5.47 | 5.97 | 6.18 |
